Bioassay records deposited in PubChem by National Center for Advancing Translational Sciences (NCATS).
A selection: hits, their analogues and other compounds. The true share with any hit is near 3.1%.
Mito fusion act – inhibitors of mitochondrial division or activators of mitochondrial fusion. 320,000 compounds, 0.23% hits. Potency, µM (top dose mostly 46.1 µM), without a hit: at the highest dose growth rescue (activation), actives largely listed as activators. S. cerevisiae fusion-defective mutant growth rescue, CellTiterGlo 48 h; further: % of control where 0% means no effect; nearly all actives have a fitted effect of over 45% in size
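Read-out: ATP-based luminescence (CellTiterGlo, 10 min ambient) reporting growth of fusion-defective ts yeast after 48 hours at 37C on glycerol/ethanol YPEG medium in the presence of compound.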
mIDH1 inhibitor – inhibitors of human mutant IDH1 R132H; IDH1-R132H enzyme, NADPH consumption, diaphorase/resazurin fluorescence; Potency, µM (doses to about 76.6 µM), without a hit: at the top dose activity change, negative = inhibition, actives largely listed as inhibitors; 390,000 compounds, 0.093% hits; AID 602179; further: on the % scale 0 is the no-effect control and ±100 the full control effect; nearly all actives have a fitted effect of over 65% in size
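IDH1-R132H (0.5 ug/mL) preincubated 30 min with compound, then NADPH (0.016 mM) and alpha-KG (2 mM) added; 80 min at RT, pH 7.5. Remaining NADPH coupled via diaphorase/resazurin to fluorescence (540/590 nm); concentration-response curves normalized to no-enzyme control.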
rTrxR1 inhibitor – rat TrxR1 inhibition | O89049 | recombinant rTrxR1, NADPH fluorescence consumption, selenite substrate | Potency, µM (titrated, usually from 114 µM), inactives show at the highest dose activity change, negative = inhibition, actives largely listed as inhibitors | 390,000 compounds, 1% hits | AID 588453; further: on the % scale 0 is the no-effect control and ±100 the full control effect; nearly all actives have a fitted effect of over 65% in size
Target sequence (O89049 whole entry, looked up): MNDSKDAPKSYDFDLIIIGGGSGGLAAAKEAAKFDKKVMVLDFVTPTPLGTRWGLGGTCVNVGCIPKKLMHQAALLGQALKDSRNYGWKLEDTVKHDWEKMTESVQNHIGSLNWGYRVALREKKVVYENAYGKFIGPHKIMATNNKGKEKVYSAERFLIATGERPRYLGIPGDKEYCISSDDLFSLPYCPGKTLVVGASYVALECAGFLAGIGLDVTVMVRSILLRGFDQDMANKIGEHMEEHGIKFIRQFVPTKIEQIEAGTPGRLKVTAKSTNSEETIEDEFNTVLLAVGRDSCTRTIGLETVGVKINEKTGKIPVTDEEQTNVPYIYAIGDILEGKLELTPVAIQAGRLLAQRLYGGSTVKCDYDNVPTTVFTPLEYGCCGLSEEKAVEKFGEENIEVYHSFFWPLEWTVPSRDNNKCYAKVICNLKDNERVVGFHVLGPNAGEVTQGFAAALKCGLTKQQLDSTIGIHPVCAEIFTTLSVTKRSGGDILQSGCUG
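Rat TrxR1 (90 nM in the dispensed reagent) was pre-reduced with 400 uM NADPH for 5 min at room temperature, then incubated with compound for 15 min. After 400 uM selenite was added, NADPH fluorescence (Ex 340/Em 450 nm) was followed for 8 min.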
TrxR1 substrate – is turned over as a substrate by rat TrxR1 | Potency, µM (highest dose often 114 µM), inactives show at the highest dose activity change, negative = substrate turnover | purified TrxR1 substrate turnover, NADPH consumption readout | 390,000 compounds, 0.01% hits; further: on the % scale 0 is the no-effect control and ±100 the full control effect; nearly all actives have a fitted effect of over 50% in size
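Rat TrxR1, dispensed at 90 nM, was prereduced with 400 uM NADPH (final) for 5 min at ~22 deg C, then incubated with compound 15 min before 400 uM selenite. A first-read NADPH fluorescence drop versus no-compound background flagged substrates.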
Nrf2 inh – inhibitors of Nrf2 signaling; A549 ARE-Fluc reporter, luciferase luminescence, 18-24 h; Potency, µM (top dose mostly 46 µM), without a hit: top-dose activity change, negative = inhibition, usual class: inhibitors; 360,000 compounds, 2.1% hits; AID 504444; further: on the % scale 0 is the no-effect control and ±100 the full control effect; nearly all actives have a fitted effect of over 60% in size
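Concentration-response testing used A549 ARE_Fluc cells at 5000 cells/well. Following an 18-24 h compound incubation, viability was read by fluorescence (Ex 405/Em 525) and luciferase output by luminescence.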
A549 viability – counter-screen for Nrf2 inhibitors: cytotoxicity in A549 cells; A549 ARE-Fluc cells, CellTiter-Fluor viability, 18-24 h; Potency, µM (highest dose often 46 µM), without a hit: at the highest dose activity change, negative = cytotoxicity, usual class: inhibitors; 390,000 compounds, 0.16% hits; AID 504648; further: on the % scale 0 is the no-effect control and ±100 the full control effect
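A549 ARE_Fluc cells in 5% FBS OPTI-MEM were exposed to compounds in concentration-response for 18-24 h at 37 deg C. Viability was read by CellTiter-Fluor fluorescence (Ex 405/Em 525) after 30 min, before the luciferase read.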
* hit, by the source's call; ? = inconclusive; . = not tested or not shown; [ ] = remark or other dose. The call rests on the fitted dose curve; in most records, active means well fitted curve in the direction sought with a large enough effect; inconclusive means small, poorly fitted or top-dose-only effect, or another doubt; inactive means no such curve, though single readings can be large; an effect the other way counts as inactive or inconclusive. Potency means the concentration at half of the fitted maximal effect.

SMILES	Mito fusion act	mIDH1 inhibitor	rTrxR1 inhibitor	TrxR1 substrate	Nrf2 inh	A549 viability
COc1cccc(C2c3c(ncn(-c4ccccc4SC)c3=N)Oc3ccc4ccccc4c32)c1 (centres undefined)	.	.	.	.	4%	-5%
CSc1ccccc1C(=O)N1CCN(c2cccc(Cl)c2)CC1	0%	8%	26%[57.1 µM]	1%[57.1 µM]	16µM*	?
O=C(CCl)c1ccc2c(c1)CCCC2	.	.	?	3%	.	.
CCOC(=O)c1ccc(NC(=O)c2nc(S(=O)(=O)Cc3ccccc3)ncc2Cl)cc1	-15%	-1%	6.3µM*	6%	?	?
CC(C)(C)NC(=O)C(c1ccncc1)N(CC1CCCO1)C(=O)Cn1nnc(-c2ccc(F)cc2)n1 (centres undefined)	-2%	-5%	10%[57.1 µM]	2%[57.1 µM]	-1%	1%
CCn1c2ccccc2c2cc(NC(=O)CSc3nnc(C4CC4)n3Cc3ccco3)ccc21	6%	-6%	?	-5%	18µM*	-12%
COc1ccc(-n2nnnc2SCC(=O)N2CCOCC2)cc1	-1%	19%	30%	7%	?	1%
Cc1noc(C)c1-c1ccc2ncnc(NCc3cccc(Cl)c3)c2c1	.	.	.	.	?	12%
CC(NC(=O)c1ccc([N+](=O)[O-])o1)C12CC3CC(CC(C3)C1)C2 (centres undefined)	14µM*	-3%	-14%[57.1 µM]	-8%[57.1 µM]	-5%	0%
Cc1ccc(S(=O)(=O)N(C)CCCC(=O)Nc2ccc(F)cc2)cc1	-6%	-7%	15%	0%	-20%	-2%
COc1ccc(CCNC(=O)CCc2cn(Cc3ccc(C)cc3)c3ccccc23)cc1OC	.	-6%	29%	5%	-14%	-1%
Cc1cc(C)c2c(n1)NCCC2	.	.	13%	82%	.	.
CCN(CC)CCNC(=O)c1cc2c(-c3ccc(Cl)cc3)nn(C)c2s1	2%	21%	39%	64%	19%	-21%
CCN(CC)C(=O)Cn1c(=O)n(-c2ccc(Cl)cc2)c(=O)c2c3c(sc21)CCC3	.	-3%	27%	-1%	-3%	-5%
COc1ccc(-n2cc(C(=O)NCCc3ccc(C)cc3)c3ccccc3c2=O)cc1	.	-20%	6%	-6%	18µM*	-2%
O=C(C[n+]1ccccc1Cl)c1cccc([N+](=O)[O-])c1	.	.	-15%	-4%	.	.
COc1cccc(NC(=S)N2CCC(Cc3ccccc3)CC2)c1	-4%	-13%	12%	-9%	18µM*	-1%
CN(C)c1ccc(C=O)c(Cl)c1	.	.	-3%	-11%	.	.
CCOCCn1ccc2c(OCC(=O)Nc3ccc(OC)c(OC)c3)cccc2c1=O	-1%	-9%	1%[57.1 µM]	0%[57.1 µM]	12µM*	-18%
O=C(C1CCCN(S(=O)(=O)c2cccc3nsnc23)C1)N1CCN(c2ccccc2Cl)CC1 (centres undefined)	.	5%	13%	-4%	?	-2%
CCOC(=O)c1c(-c2ccccc2)csc1NC(=O)c1nc(S(=O)(=O)CC)ncc1Cl	.	-9%	3.2µM*	0%	17%	-28%
Cc1cc2c(cc1NC(=O)c1ccccc1Cl)n(C)c(=O)c(=O)n2C	.	-4%	13%[57.1 µM]	6%[57.1 µM]	?	-1%
O=C(Cn1cc(CN(Cc2ccccc2)Cc2ccccc2)nn1)Nc1cc(C(F)(F)F)ccc1Cl	.	.	.	.	18%	-6%
c1ccc(-c2nc(N3CCN(c4ccccc4)CC3)nc(-n3ccnc3)n2)cc1	12%	-1%	17%[57.1 µM]	1%[57.1 µM]	4.6µM*	-24%
COc1ccc(S(=O)(=O)N(CC(=O)NCc2ccc(C)cc2)c2ccc(Cl)cc2)cc1	.	14%	-1%	1%	3%	-1%
SMILES	Mito fusion act	mIDH1 inhibitor	rTrxR1 inhibitor	TrxR1 substrate	Nrf2 inh	A549 viability
CCOC(=O)c1ccc(N2C(=O)c3n[nH]c(-c4cccs4)c3C2c2cccc(F)c2)cc1 (centres undefined)	.	-27%	-4%	-11%	?	-2%
CC(c1ccccc1)n1c(SCC(=O)N2CC(=O)Nc3ccccc32)nc2ccccc2c1=O (centres undefined)	0%	3%	-8%	-1%	16µM*	-17%
Cc1c(C(=S)Nc2ccccc2)cnn1-c1ccccc1	-13%	6%	-15%	-11%	?	-7%
N#CC1=C(N)N(c2ccc(F)cc2)C2=C(C1c1ccc(O)cc1)S(=O)(=O)CC2 (centres undefined)	1%	1%	7.9µM*	9%[57.1 µM]	13%	-14%
Cc1cc(NC(=O)Nc2nnc(N(C)C3CCCCC3)s2)ccc1Br	.	2%	7%	-5%	26µM*	-11%
CC(=O)N(CCC(Cc1ccccc1)c1ccc2c(c1)OCO2)Cc1ccc(Cl)cc1 (centres undefined)	?	7.4µM*	7%	-5%	?	?
Cn1nc(C(=O)N2CCN(c3cccc(Cl)c3)CC2)c2c1-c1ccccc1S(=O)(=O)C2	11µM*	8%	36%[57.1 µM]	12%[57.1 µM]	?	3%
Cc1cc(NC(=O)CCOc2ccc(F)cc2)no1	4%	8%	14µM*	6%	-4%	1%
COc1cc(OC)cc(C(=O)Nc2cc(-c3nc4cccnc4s3)ccc2C)c1	.	-1%	11%	8%[11.4 µM]	2%	-14%
Cn1c(CN2CCCC2)nc2cc(NC(=O)c3ccc(Cl)cc3)ccc21	3%	0%	16%[57.1 µM]	6%[57.1 µM]	?	-10%
CCOC(=O)Cc1c(Sc2ccccc2)c2ccccc2n1C	-5%	4%	-8%	-16%	23µM*	-11%
CCOC(=O)Nc1sc(C(=O)N(CC)CC)c(C)c1C(=O)OCC	7%	0%	12%[57.1 µM]	-5%[57.1 µM]	-15%	-12%
N#C/C(=N\Nc1ccc(Cl)cc1)C(=O)c1ccccc1	?	5%	-11%	-13%	15µM*	16µM*
O=C(NCc1ccco1)c1ccc(Cl)c(S(=O)(=O)N2CCc3ccccc32)c1	?	5%	-14%	-13%	23µM*	2%
CCNc1ccc(Br)cc(C(=O)/C=C/c2ccc3c(c2)OCO3)c1=O	0%	4%	7.9µM*	-5%	-22%	-16%
Cc1cc(/C=C2\SC(=S)N(Cc3ccco3)C2=O)c(C)n1-c1cccnc1	-5%	4%	-16%	-11%	7%	0%
Fc1cccc(CNc2ncnc3cc(Cl)ccc23)c1F	-9%	-4%	19%[2.29 µM]	7%[57.1 µM]	18µM*	-3%
